Values without a mark were called inactive.
Each molecule was assayed on Madurella mycetomatis MM55 (assay: growth relative to untreated control; higher = less inhibition, active = 20 or less). Details: 25 µM.
Protocol: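 Hyphal fragments of M. mycetomatis MM55 or F. senegalensis CBS197.79 in RPMI 1640/MOPS were exposed to each MMV COVID Box or Global Health Priority Box compound at 100 or 25 µM for 7 days at 37 °C. Viability was read with MTS (490 nm, M. mycetomatis) or resazurin (600 nm, F. senegalensis), background-corrected with a medium-only control and expressed as % growth relative to the untreated growth control. Inhibition of more than 80% was taken as growth inhibition.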
Molecule `CC1(C)C(C=C(Cl)Cl)C1C(=O)OC(C#N)c1ccc(F)c(Oc2ccccc2)c1` (stereo not given) has a growth of 115%. `COP(=S)(OC)Oc1nc(Cl)c(Cl)cc1Cl` gave a growth of 88.5%. Molecule `CCOP(=S)(OCC)Oc1cc(C)nc(C(C)C)n1` has a growth of 108%. `CC(C)=CC1C(C(=O)OC(C#N)c2cccc(Oc3ccccc3)c2)C1(C)C` (stereo not given) showed a growth of 83.3%. `O=C(NC(=O)c1c(F)cccc1F)Nc1ccc(Cl)cc1` showed a growth of 99.6%. Molecule `CCC(CC)c1cccc(OC(=O)NC)c1.CCCC(C)c1cccc(OC(=O)NC)c1` has a growth of 96.3%. For `O=[N+]([O-])/C=C1\NCCCS1`, the growth was 94%. In the case of `COC(C)(C)CCCC(C)C/C=C/C(C)=C/C(=O)OC(C)C` (stereo not given), the growth is reported as 47.7%. With `CN(C)CCn1c(Nc2cc(Cl)cc(C(F)(F)F)c2)nc2cnc(NC3CCC3)cc21` the growth was 80.9%. With `CN/C(=N\[N+](=O)[O-])NCc1cnc(Cl)s1` the growth was 112%. For `CN(c1cc(NC(=O)c2ccc(F)cc2)ccn1)C1CCN(Cc2cccc(F)c2)CC1`, the growth was 5.69% (active). Work on `CCOC(=O)CC(SP(=S)(OC)OC)C(=O)OCC` (stereo not given) yielded a growth of 128%. `N#Cc1nn(-c2c(Cl)cc(C(F)(F)F)cc2Cl)c(N)c1S(=O)C(F)(F)F` (stereo not given) gave a growth of 120%. For `CC[C@@H]1CCC[C@H](O[C@H]2CC[C@H](N(C)C)[C@@H](C)O2)[C@@H](C)C(=O)C2=C[C@@H]3[C@@H](C=C(C)[C@@H]4C[C@@H](O[C@@H]5O[C@@H](C)[C@H](OC)[C@@H](OC)[C@H]5OC)C[C@@H]34)[C@@H]2CC(=O)O1.CC[C@@H]1CCC[C@H](O[C@H]2CC[C@H](N(C)C)[C@@H](C)O2)[C@@H](C)C(=O)C2=C[C@@H]3[C@@H](C=C[C@@H]4C[C@@H](O[C@@H]5O[C@@H](C)[C@H](OC)[C@@H](OC)[C@H]5OC)C[C@@H]34)[C@@H]2CC(=O)O1`, the growth was 133%. With `COc1ccc(CCN2CCC(Nc3nc4ccccc4n3Cc3ccc(F)cc3)CC2)cc1` the growth was 3.51% (active). With `CC(F)c1ncnc(NCCc2ccc(OC(F)(F)F)cc2)c1Cl` (stereo not given) the growth was 11% (active). `CNCCn1c(Nc2cc(Cl)cc(C(F)(F)F)c2)nc2cnc(NC3CC(F)(F)C3)cc21` was tested, and the growth was 22.2%. In the case of `CN/C(=N/CC1CCOC1)N[N+](=O)[O-]` (stereo not given), the growth is reported as 90.9%. For `NCCc1cn(S(=O)(=O)c2c(Cl)nc3sccn23)c2ccccc12`, the growth was 79.9%. `N#Cc1nn(-c2c(Cl)cc(C(F)(F)F)cc2Cl)c(NCc2ccccn2)c1SC(F)F` showed a growth of 47.2%.

Same assay, conditions: 100 µM
In the case of `CC1(C)C(C=C(Cl)Cl)C1C(=O)OC(C#N)c1ccc(F)c(Oc2ccccc2)c1` (stereo not given), the growth is reported as 146%. `COP(=S)(OC)Oc1nc(Cl)c(Cl)cc1Cl` showed a growth of 106%. `CCOP(=S)(OCC)Oc1cc(C)nc(C(C)C)n1` gave a growth of 135%. Work on `CC(C)=CC1C(C(=O)OC(C#N)c2cccc(Oc3ccccc3)c2)C1(C)C` (stereo not given) yielded a growth of 145%. `O=C(NC(=O)c1c(F)cccc1F)Nc1ccc(Cl)cc1` showed a growth of 81%. For `CCC(CC)c1cccc(OC(=O)NC)c1.CCCC(C)c1cccc(OC(=O)NC)c1`, the growth was 147%. With `O=[N+]([O-])/C=C1\NCCCS1` the growth was 122%. `COC(C)(C)CCCC(C)C/C=C/C(C)=C/C(=O)OC(C)C` (stereo not given) showed a growth of 105%. `CN(C)CCn1c(Nc2cc(Cl)cc(C(F)(F)F)c2)nc2cnc(NC3CCC3)cc21` showed a growth of 104%. `CN/C(=N\[N+](=O)[O-])NCc1cnc(Cl)s1` gave a growth of 127%. For `CN(c1cc(NC(=O)c2ccc(F)cc2)ccn1)C1CCN(Cc2cccc(F)c2)CC1`, the growth was 9.07% (active). `CCOC(=O)CC(SP(=S)(OC)OC)C(=O)OCC` (stereo not given) was tested, and the growth was 131%. `N#Cc1nn(-c2c(Cl)cc(C(F)(F)F)cc2Cl)c(N)c1S(=O)C(F)(F)F` (stereo not given) gave a growth of 86.5%. `CC[C@@H]1CCC[C@H](O[C@H]2CC[C@H](N(C)C)[C@@H](C)O2)[C@@H](C)C(=O)C2=C[C@@H]3[C@@H](C=C(C)[C@@H]4C[C@@H](O[C@@H]5O[C@@H](C)[C@H](OC)[C@@H](OC)[C@H]5OC)C[C@@H]34)[C@@H]2CC(=O)O1.CC[C@@H]1CCC[C@H](O[C@H]2CC[C@H](N(C)C)[C@@H](C)O2)[C@@H](C)C(=O)C2=C[C@@H]3[C@@H](C=C[C@@H]4C[C@@H](O[C@@H]5O[C@@H](C)[C@H](OC)[C@@H](OC)[C@H]5OC)C[C@@H]34)[C@@H]2CC(=O)O1` gave a growth of 91.5%. With `COc1ccc(CCN2CCC(Nc3nc4ccccc4n3Cc3ccc(F)cc3)CC2)cc1` the growth was 4.43% (active). `CC(F)c1ncnc(NCCc2ccc(OC(F)(F)F)cc2)c1Cl` (stereo not given) was tested, and the growth was 10.1% (active). In the case of `CNCCn1c(Nc2cc(Cl)cc(C(F)(F)F)c2)nc2cnc(NC3CC(F)(F)C3)cc21`, the growth is reported as 6.62% (active). Work on `CN/C(=N/CC1CCOC1)N[N+](=O)[O-]` (stereo not given) yielded a growth of 125%. In the case of `NCCc1cn(S(=O)(=O)c2c(Cl)nc3sccn23)c2ccccc12`, the growth is reported as 2.9% (active). Molecule `N#Cc1nn(-c2c(Cl)cc(C(F)(F)F)cc2Cl)c(NCc2ccccn2)c1SC(F)F` has a growth of 131%.

Reference: the supplement of paper PMC11172423
